# Assay results: PubChem BioAssay AID743398 (Broad Institute, 2014)
# Among all 300,000 compounds or so, about 3,600 (1.2%) were called active. What follows is part of a selection rich in actives, with near analogues and random picks from the rest. A number with no mark means an inactive call. Rule as the data show it: active = activation above about 30% (passing the limit was not always enough); inconclusive = no clear call, values can overlap the other calls.
# Assay: activation of beta-catenin signaling reporter – cell-based, plate reader, single point, primary screen (AID 743398);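 also: 0% = neutral control wells and 100% = positive control wells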
# Conditions: Wnt/beta-catenin reporter cell assay, activator, at 9.35 µM, hits give high values
row,Compound,activation
1,O=C(NCC(=O)N(Cc1cccs1)C(C(=O)NC1CCCCC1)c1ccco1)c1cccs1 (stereo not given),67.7% (active)
2,CCOC(=O)C1=C(C)NC(SC)=NC1c1ccccc1 (stereo not given),-2.32%
3,Cc1ccc2nc(-c3ccco3)c(Cc3cccc(Cl)c3)n2c1,-1.15%
4,COc1cc(NC(=O)C2=C(C)OCCS2)c(Cl)cc1C(=O)NCCCN1CCCC(C)C1 (stereo not given),2.04%
5,CCCC(=O)N=c1sc2cccc(F)c2n1C,5.33%
6,CCOC(=O)[C@]12CCCC=C1N(CCC1=CCCCC1)C(=O)[C@H](CC(=O)NCCCOC)C2,-3.04%
7,Cc1ccc(S(=O)(=O)N2CCN(C(=O)COC(=O)c3c(C)cc(C)cc3C)CC2)c(C)c1,-2.2%
8,CCOC(=O)C(=O)C1C(=O)Nc2ccccc21 (stereo not given),3.02%
9,CCCc1nc2c3ccccc3ccn2c1Cc1ccccc1C(F)(F)F,-0.94%
10,C=CCNC(=O)c1ccc(C)c(Br)c1,-0.707%
11,CCCOc1ccc(F)cc1-c1cc(C(=O)Nc2ccc(F)cc2)[nH]n1,-2.71%
12,CN1CCN(CCNC(=O)Nc2ccccc2[N+](=O)[O-])CC1,-0.54%
13,COc1cccc(CNC(=O)[C@H]2CCCN2C(=O)[C@H]2CCCN2C(=O)c2cc(F)cc(F)c2)c1,-1.85%
14,O=Cc1ccc(Oc2cccc(C(F)(F)F)c2)nc1,0.99%
15,Cc1ccc(NC(=O)c2sccc2C)cc1[N+](=O)[O-],44.6% (active)
16,CC1(Oc2cccc(F)c2)CCN(Cc2ccccc2OC(F)F)C1 (stereo not given),0.111%
17,Cc1cc(O)c(NC(=O)c2ccc(C)c([N+](=O)[O-])c2)cc1C,4.77%
18,CCCCc1c(-c2ccc(Cl)cc2)ncn1CCc1ccccc1OC,-10.4%
19,CC(Sc1ccc(S(=O)(=O)N2CCN(C)CC2)cn1)C(=O)NC1CCCC(C)C1C (stereo not given),-1.63%
20,COCc1cc(=O)[nH]c(-c2ccc(C(F)(F)F)cc2)n1,-1.39%
21,CC(C)c1cc(C(=O)NC2CCCCCC2)c2ccccc2n1,-2.8%
22,COc1ccc(F)cc1S(=O)(=O)N1CCCCC1,-0.652%
23,CC(C)(C)C(=O)CSc1nc2ccccc2o1,52.3% (active)
24,O=C(CSc1nc2cccc(F)c2c(=O)n1-c1ccccc1)Nc1ccc2c(c1)CCC2,-0.606%
25,COc1ccc(OC)c(-c2csc(-c3cccs3)n2)c1,3.92%
26,COC(=O)C(C(=O)OC)c1ccccc1NS(=O)(=O)c1cccc2ccccc12,-4.59%
27,Cc1nc(C)c(-c2csc(NCCc3ccccc3)n2)s1,10.9%
28,COc1cccc(OCc2cc(C(=O)N3CCN(C(=O)c4ccco4)CC3)no2)c1,31.4% (active)

row,Compound,activation
1,CCN(CCn1cccn1)Cc1cn[nH]c1-c1ccc(OC)cc1F,33.5% (active)
2,CCCC(=O)N1c2ccc(-c3csc(N)n3)cc2CC1C (stereo not given),56.5% (active)
3,COc1ccc2nc(-c3ccccn3)ccc2c1,1.79%
4,Cc1cc(C)n2c(NCc3ccccc3)c(CC(C)C)nc2n1,-0.325%
5,CCOC(=O)c1cccc(NC(=O)CCOc2ccccc2)c1,-0.119%
6,O=C(Nc1ccccc1N1CCOCC1)c1csc2c1CCCC2,3.53%
7,Cn1nc(N)c2ncc(C(Cl)(Cl)Cl)nc21,-2.14%
8,O=[N+]([O-])c1ccccc1N/N=C1\CCc2ccccc21,47.7% (active)
9,CCCCCCNC(=O)O[C@H]1CN(C(=O)OC(C)C)N(C(=O)OC(C)C)[C@@H]2CN(S(=O)(=O)c3ccc(C)cc3)C[C@]12O,-6.88%
10,CCc1c(-c2ccc(F)cc2)ncn1Cc1cccc(-c2ccccc2)c1,-4.88%
11,COc1cc2ccccc2cc1C(=O)Nc1ccncc1,11.7%
12,Cc1ccc(S(=O)(=O)NCCC(=O)Nc2ccc(C)c(Cl)c2)cc1C,-1.93%
13,Cc1cccc(OCC(=O)NCCCNC(=O)c2ccccn2)c1,-0.523%
14,COc1ccc(OC)c(CN2C(=O)CCC2(C)c2nnnn2Cc2ccccc2)c1 (stereo not given),-0.624%
15,COC(=O)Cc1nnn2c1[C@H](C)[C@@H](OC)c1cc(Br)ccc1-2,2.78%
16,CCC(C)N(C(=O)CSc1ncnc2c1cnn2-c1ccccc1)C1CCS(=O)(=O)C1 (stereo not given),0.0855%
17,COc1ccc(SSc2ccc(OC)cc2C(=O)O)c(C(=O)O)c1,-2.15%
18,Cc1cc(C(=O)COc2ccc(Br)cc2F)c(C)n1C1CC1,35.3% (active)
19,COc1cc2ccc(C(C)=O)c(O)c2cc1OC,10.2%
20,CCOc1ccc(/C(O)=C2\C(=O)C(=O)N(c3ccc(OC)cc3)C2c2ccccc2[N+](=O)[O-])cc1 (stereo not given),53.5% (active)
21,O=C(COc1ccc(Br)cc1F)NCC1(N2CCCCC2)CCCCC1,-3.51%
22,CCCCc1c(-c2ccc(Br)cc2)ncn1CCc1ccccc1OC,-12.1%
23,Cn1c(S(=O)(=O)O)nc2ccccc21,-1.9%
24,COc1ccccc1C(=O)N1O[C@]23C=C[C@]14C[C@@H](O)CC[C@]4(C)C2CC[C@]1(C)[C@@H]([C@H](C)/C=C/[C@H](C)C(C)C)CC[C@H]13 (stereo not given in full),-2.64%
25,CCOC(=O)[C@]12CCCC=C1N(CCC1=CCCCC1)C(=O)[C@H](CC(=O)N1CCN(C(=O)c3ccco3)CC1)C2,-1.88%
26,COc1cccc(/C=C/c2ccc3ccccc3n2)c1OC(C)=O,-2.71%
27,O=[N+]([O-])c1cccc(C=NN=Cc2ccccc2O)c1,68% (active)
